SKKanGAS inh – inhibitors of SKKanGAS S. pyogenes growth in kanamycin (SK-promoter or general growth effect); BacTiter-Glo, 6 h; inhibition, % at 7.5 µM; 300,000 compounds, 1.3% hits; AID 1662;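 active = mean replicate score, as percent of positive control median, at least 50; inconclusive = mean below 50 but one replicate at or above 50; inactive = mean and every replicate below 50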;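 also: strain carries kanamycin resistance gene driven by streptokinase promoter and grows in 40 µg/ml kanamycin; loss of luminescence reflects streptokinase promoter inhibition or plain growth inhibition; 0% = median of DMSO wells and 100% = positive control at its reference dose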
tim10-1 inh – inhibits growth of tim10-1 mutant yeast. S. cerevisiae tim10-1 ts strain growth, BacTiter-Glo, 24 h. inhibition, % at 20 µM. 330,000 compounds, 2.2% hits. AID 463190;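 active = inhibition of at least 40%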;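 also: mutant grown at 25 °C; 0% = DMSO wells with yeast and 100% = wells holding no yeast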
Calb FLC – affects C. albicans growth with fluconazole | C. albicans CaCi-2 (fluconazole-resistant clinical isolate) + fluconazole, Alamar Blue growth, 48 h | growth inhibition, % (concentration not given with the values) | 300,000 compounds, 0.57% hits | AID 1979;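 active = growth inhibition above about 58% in most replicates, limit read from the data, passing the limit was not always enough; inconclusive = exactly half the replicates above a set limit; inactive = most replicates below a set limit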;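 also: all wells also contain fluconazole at 8 µg/ml as a sub-toxic cotreatment; 0% = median of DMSO wells and 100% = median of geldanamycin control wells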
TIM10 inh – growth inhibitors of TIM10 yeast strain. S. cerevisiae TIM10 strain growth, BacTiter-Glo luminescence, 24 h. inhibition, % at 10 µM. 330,000 compounds, 1.4% hits;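 active = inhibition of 40% or more at the single tested concentration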;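 also: wild-type TIM10 isogenic control strain grown at permissive 25 °C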
PfHsp90 set2 – growth inhibition of yeast expressing Plasmodium Hsp90 | S. cerevisiae expressing PfHsp90, BacTiter-Glo ATP, 48 h; yeast lacking PDR1 and PDR3 efflux regulators | inhibition, % at 9.4 µM | 310,000 compounds, 0.32% hits | AID 504621;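 active = every replicate shows inhibition above about 80%, whatever the replicate mean, limit read from the data; inconclusive = mean inhibition reaches the set limit but some replicate falls short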;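 also: 0% = DMSO neutral controls and 100% = 20 µM radicicol positive controls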
tim23-1 inh – tim23-1 yeast growth inhibition | S. cerevisiae tim23-1 growth, BacTiter-Glo luminescence, 24 h | inhibition, % at 20 µM | 330,000 compounds, 1.3% hits | AID 463212;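 active = growth inhibition of the mutant yeast at or above 50%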;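 also: temperature-sensitive mutant grown at 25 °C; plate controls were DMSO-treated mutant yeast for no effect and medium wells lacking yeast for full effect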
* = called active by the depositor; u = inconclusive; x = no result given. The list is not random: actives were taken first. Their share in the collection is about 4.7%.

SMILES	SKKanGAS inh	tim10-1 inh	Calb FLC	TIM10 inh	PfHsp90 set2	tim23-1 inh
COc1ccc(-c2nc3ccc(C)cn3c2NCc2ccccc2)cc1SC1CCCCC1	16	5	8	17	-17	6
c1cncc(CNc2ncnc3sc4c(c23)CCCC4)c1	1	0	10	-17	18	10
Cc1cc(C)n(-c2nc(N(c3ccccc3)c3ccccc3)nc(-n3nc(C)cc3C)n2)n1	108*	12	18	25	x	12
Cc1cnc(C(=O)Nc2nnc(SCc3c(Cl)cccc3Cl)s2)cn1	102*	34	2	25	-54	32
COc1cc2ccccc2cc1C(=O)NNC(=O)c1ccccc1O	39	3	95*	19	x	25
COc1cc([N+](=O)[O-])cc(/C=N/NC(=O)c2ccc(NC(=O)c3ccc(C)cc3)cc2)c1O	13	-5	102*	-3	9	-15
CCCCC1(Br)C(=O)N(c2ccccc2)N(c2ccccc2)C1=O	x	12	x	14	-30	13
CCCc1nnc(NC(=O)CCC(=O)NC2CCCCCC2)s1	-4	1	x	-2	16	-2
CCOc1ccc(NC(=S)NCc2cccnc2)cc1	3	-7	4	-12	0	1
Cc1ccc(/C(N)=N/OC(=O)Oc2ccccc2)cc1	5	1	3	12	3	-13
O=C(Cn1ccc(=O)[nH]c1=O)Nc1ccc(O)c([N+](=O)[O-])c1	x	x	x	x	16	x
CCN(CC)S(=O)(=O)c1ccc(S(=O)(=O)N2CCC(N3CCCCC3)CC2)cc1	-1	12	-24	3	-2	21
Cc1c(C(=O)NCCSCc2cccc(C(F)(F)F)c2)cnn1-c1ccc(Cl)cc1	14	4	-3	4	84*	44
Cc1ccc(C2=CSC3=NCCN23)c(C)c1	4	-5	-6	-13	19	3
CCCc1nn(C)c(C(=O)Nc2ccc(C)c(C)c2)c1Cl	-1	0	-4	-10	-12	3
O=C(COc1ccc2c(c1)CCC2)N1CCN(c2cccc(C(F)(F)F)c2)CC1	8	31	112*	21	-4	20
COc1ccc2cc(C(=O)N/N=C/c3sc4ccccc4c3O)ccc2c1	10	3	-6	-1	-49	1
COC(=O)c1ccc(CN(c2ccc(C(=O)O)c(O)c2)S(=O)(=O)c2ccc(Cl)c([N+](=O)[O-])c2)cc1	55*	x	17	x	-18	x
COc1ccc(/C=C/C(=O)N2CCN(c3ccccn3)CC2)c(OC)c1OC	-4	8	13	4	36	30
CSc1nc2ccccc2cc1/C=C(\C#N)c1ccccc1	29	-11	0	-7	1	-11
O=C(Nc1ncccn1)c1ccc([N+](=O)[O-])cc1[N+](=O)[O-]	2	-5	3	14	-10	5
COc1ccc(O)c(/C=N/NC(=O)c2c(C)nnn2-c2nonc2N)c1	5	-26	63*	-11	2	-23
O=C(c1ccc2c(=O)n(C3CCCC3)c(=S)[nH]c2c1)N1CCc2ccccc21	25	8	6	25	109*	21
O=C1C=C(Nc2ccccc2O)c2ccccc2C1=O	52*	15	-5	20	-1	15
Cc1nn(CC(=O)NC(=O)c2ccccc2)c(C)c1[N+](=O)[O-]	x	-6	x	4	-3	-2
SMILES	SKKanGAS inh	tim10-1 inh	Calb FLC	TIM10 inh	PfHsp90 set2	tim23-1 inh
COc1ccc(OCC2CCNCC2)cc1	-1	-5	-12	-1	24	10
Nc1c(C(=O)Nc2nc3ccccc3s2)sc2nc(-c3cccs3)ccc12	50*	21	-1	7	-23	3
COc1ccc(C/C(N)=N/OC(=O)Cc2ccccc2)cc1OC	0	16	-6	-2	9	16
Cc1nnc(-c2cccc(Br)c2)c2cn(-c3ccc(Br)cc3)nc12	56*	20	23	30	-17	-4
COc1cccc(/C=N/NC(=O)c2cc(-c3cccn3C)n[nH]2)c1	4	-6	-2	-4	-6	13
CSc1ccc(/C=N/NC(=O)CNc2cccc3ccccc23)cc1	1	32	-5	32	-1	23
O=C(/C=C/c1ccccc1)NC(=S)Nc1ccc(N2CCOCC2)c(Cl)c1	-8	17	111*	-19	3	-3
CNS(=O)(=O)c1ccc(C(=O)NCC(=O)NC(C)c2cccs2)cc1 (stereo unspecified)	x	10	x	6	x	6
COc1ccc(C(C)=O)cc1COc1cc(C)c(Cl)c(C)c1	50*	2	-5	0	-16	-1
O=C(CSc1nc(-c2ccco2)cc(C(F)(F)F)n1)NCCc1ccccc1	6	23	98*	-8	-25	15
Cc1ccc(Cn2ccc(NC(=O)c3cc(-c4ccc5c(c4)OCO5)on3)n2)cc1	-7	x	-2	x	0	x
O=c1c2ccccc2nc(COc2ccccc2)n1/N=C/c1cc([N+](=O)[O-])ccc1O	76*	20	-3	24	28	49
O=C1C(Cl)=C(NCCc2ccccc2)C(=O)c2ccccc21	x	x	x	x	116*	x
Cn1c2ccccc2c2ccc3c(c21)C(=O)C=CC3=O	x	x	x	x	124*	x
Cc1ccc(-c2cc(-c3ccccc3)no2)c(O)c1	5	x	-34	x	-7	x
COc1ccccc1NC(=O)NC1(C(=O)N2CCC(C)CC2)CCCCC1	-6	-2	1	7	-44	0
O=C(CN1CCCc2ccccc21)N/N=C/c1c(O)ccc2ccccc12	18	-5	85*	15	11	43
Cc1nc2c(C)cccn2c(=O)c1NC(=O)c1ccc2c(c1)OCO2	50*	4	0	0	-14	15
COc1ccccc1CNC(=O)CN1C(=O)NC2(CCC(C)CC2)C1=O (stereo unspecified)	x	-1	x	-13	-3	4
Cc1ccc2[nH]c(O)c(N=NC(=O)c3ccc(NS(=O)(=O)c4cccs4)cc3)c2c1	76*	14	-4	4	4	4
CCOc1ccc(NC(=O)CN(C)C(=O)/C=C/c2ccco2)cc1OCC	x	-18	x	0	1	1
CC(NC(=O)Nc1ccccc1F)C(C)(C)C (stereo unspecified)	2	7	58*	7	9	7
